The structures appear in SMILES notation.

Assay [1] has as its target MAP/microtubule affinity-regulating kinase 3 (Homo sapiens) (UniProt P27448). To be noted: at 1 µM.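 Further: reported values are averaged percent inhibition of MARK3.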
In assay [2] the target is T1, MAP/microtubule affinity-regulating kinase 4 (Homo sapiens) (UniProt Q96L34).
T1 sequence (whole entry): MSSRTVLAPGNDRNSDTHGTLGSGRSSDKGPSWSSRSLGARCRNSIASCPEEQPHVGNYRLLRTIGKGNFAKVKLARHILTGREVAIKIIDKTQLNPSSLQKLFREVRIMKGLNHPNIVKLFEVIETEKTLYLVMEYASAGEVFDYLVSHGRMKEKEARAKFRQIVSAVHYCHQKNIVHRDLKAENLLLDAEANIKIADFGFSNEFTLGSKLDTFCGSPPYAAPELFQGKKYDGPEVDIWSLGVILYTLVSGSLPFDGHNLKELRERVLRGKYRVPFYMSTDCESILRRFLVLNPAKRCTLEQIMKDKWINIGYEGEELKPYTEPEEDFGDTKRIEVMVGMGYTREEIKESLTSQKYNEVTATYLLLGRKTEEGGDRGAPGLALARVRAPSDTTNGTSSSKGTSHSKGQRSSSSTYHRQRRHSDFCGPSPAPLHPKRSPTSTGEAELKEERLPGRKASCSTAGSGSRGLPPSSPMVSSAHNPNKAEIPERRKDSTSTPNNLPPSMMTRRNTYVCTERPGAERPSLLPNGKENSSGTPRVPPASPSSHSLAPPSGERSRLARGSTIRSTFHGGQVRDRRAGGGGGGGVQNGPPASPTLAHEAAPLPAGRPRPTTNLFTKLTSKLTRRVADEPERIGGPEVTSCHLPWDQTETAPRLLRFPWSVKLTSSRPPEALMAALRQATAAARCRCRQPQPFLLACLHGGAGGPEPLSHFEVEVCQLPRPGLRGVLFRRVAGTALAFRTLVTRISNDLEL
To be noted: at 0.1 µM.

In assay [3] the target is T1, MAP/microtubule affinity-regulating kinase 4 (Homo sapiens). To be noted: at 1 µM.
The target in assay [4] is Maternal embryonic leucine zipper kinase (Homo sapiens) (UniProt Q14680). To be noted: at 0.1 µM.
Maternal embryonic leucine zipper kinase (Homo sapiens), sequence (Q14680 whole entry, looked up): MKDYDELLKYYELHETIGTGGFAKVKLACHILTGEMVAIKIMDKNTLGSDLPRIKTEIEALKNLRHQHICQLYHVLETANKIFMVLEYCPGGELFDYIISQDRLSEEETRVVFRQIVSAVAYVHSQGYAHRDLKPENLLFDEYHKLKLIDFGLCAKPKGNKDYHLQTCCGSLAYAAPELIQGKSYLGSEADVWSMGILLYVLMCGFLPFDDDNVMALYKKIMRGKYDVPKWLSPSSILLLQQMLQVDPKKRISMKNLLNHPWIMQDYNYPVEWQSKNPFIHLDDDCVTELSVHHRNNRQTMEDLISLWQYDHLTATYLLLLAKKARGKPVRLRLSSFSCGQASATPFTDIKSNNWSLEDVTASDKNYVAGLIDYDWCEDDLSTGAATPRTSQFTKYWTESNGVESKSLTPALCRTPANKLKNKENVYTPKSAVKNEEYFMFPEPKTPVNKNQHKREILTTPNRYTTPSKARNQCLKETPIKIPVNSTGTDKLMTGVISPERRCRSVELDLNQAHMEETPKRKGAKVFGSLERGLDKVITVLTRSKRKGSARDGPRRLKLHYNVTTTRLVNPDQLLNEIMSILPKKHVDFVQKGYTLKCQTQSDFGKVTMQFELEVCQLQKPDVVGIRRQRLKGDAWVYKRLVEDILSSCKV
For assay [5] the target is unchanged. To be noted: at 1 µM.
For assay [6], the target named is MAP kinase-interacting serine/threonine-protein kinase 1 (Homo sapiens) (UniProt Q9BUB5). To be noted: at 0.1 µM.
MAP kinase-interacting serine/threonine-protein kinase 1 (Homo sapiens), sequence (Q9BUB5 whole entry, looked up): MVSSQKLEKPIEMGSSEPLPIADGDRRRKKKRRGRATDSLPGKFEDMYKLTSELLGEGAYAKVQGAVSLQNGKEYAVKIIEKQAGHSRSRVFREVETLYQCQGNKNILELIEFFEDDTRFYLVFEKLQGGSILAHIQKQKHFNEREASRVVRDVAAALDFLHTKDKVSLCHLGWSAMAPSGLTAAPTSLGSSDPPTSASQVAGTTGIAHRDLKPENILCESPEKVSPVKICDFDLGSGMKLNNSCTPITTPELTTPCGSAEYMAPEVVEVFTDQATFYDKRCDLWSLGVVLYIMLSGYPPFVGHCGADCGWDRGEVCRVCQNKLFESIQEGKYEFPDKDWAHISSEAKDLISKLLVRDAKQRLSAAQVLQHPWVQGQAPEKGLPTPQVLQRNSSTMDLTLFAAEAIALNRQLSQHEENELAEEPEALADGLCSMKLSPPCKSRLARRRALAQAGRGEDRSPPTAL
Assay [7] shares this target. To be noted: at 1 µM.
Assay [8] has as its target MAP kinase-interacting serine/threonine-protein kinase 2 (Homo sapiens) (UniProt Q9HBH9). To be noted: at 0.1 µM.
Assay [9] shares this target. To be noted: at 1 µM.
Assay [10] addresses Serine/threonine-protein kinase MARK2 (Homo sapiens) (UniProt Q7KZI7). To be noted: at 0.1 µM.
The target is the same in assay [11]. To be noted: at 1 µM.
For assay [12], the target named is PAS domain-containing serine/threonine-protein kinase (Homo sapiens) (UniProt Q96RG2). To be noted: at 0.1 µM.
PAS domain-containing serine/threonine-protein kinase (Homo sapiens), sequence (Q96RG2 whole entry, the tested form may be a part): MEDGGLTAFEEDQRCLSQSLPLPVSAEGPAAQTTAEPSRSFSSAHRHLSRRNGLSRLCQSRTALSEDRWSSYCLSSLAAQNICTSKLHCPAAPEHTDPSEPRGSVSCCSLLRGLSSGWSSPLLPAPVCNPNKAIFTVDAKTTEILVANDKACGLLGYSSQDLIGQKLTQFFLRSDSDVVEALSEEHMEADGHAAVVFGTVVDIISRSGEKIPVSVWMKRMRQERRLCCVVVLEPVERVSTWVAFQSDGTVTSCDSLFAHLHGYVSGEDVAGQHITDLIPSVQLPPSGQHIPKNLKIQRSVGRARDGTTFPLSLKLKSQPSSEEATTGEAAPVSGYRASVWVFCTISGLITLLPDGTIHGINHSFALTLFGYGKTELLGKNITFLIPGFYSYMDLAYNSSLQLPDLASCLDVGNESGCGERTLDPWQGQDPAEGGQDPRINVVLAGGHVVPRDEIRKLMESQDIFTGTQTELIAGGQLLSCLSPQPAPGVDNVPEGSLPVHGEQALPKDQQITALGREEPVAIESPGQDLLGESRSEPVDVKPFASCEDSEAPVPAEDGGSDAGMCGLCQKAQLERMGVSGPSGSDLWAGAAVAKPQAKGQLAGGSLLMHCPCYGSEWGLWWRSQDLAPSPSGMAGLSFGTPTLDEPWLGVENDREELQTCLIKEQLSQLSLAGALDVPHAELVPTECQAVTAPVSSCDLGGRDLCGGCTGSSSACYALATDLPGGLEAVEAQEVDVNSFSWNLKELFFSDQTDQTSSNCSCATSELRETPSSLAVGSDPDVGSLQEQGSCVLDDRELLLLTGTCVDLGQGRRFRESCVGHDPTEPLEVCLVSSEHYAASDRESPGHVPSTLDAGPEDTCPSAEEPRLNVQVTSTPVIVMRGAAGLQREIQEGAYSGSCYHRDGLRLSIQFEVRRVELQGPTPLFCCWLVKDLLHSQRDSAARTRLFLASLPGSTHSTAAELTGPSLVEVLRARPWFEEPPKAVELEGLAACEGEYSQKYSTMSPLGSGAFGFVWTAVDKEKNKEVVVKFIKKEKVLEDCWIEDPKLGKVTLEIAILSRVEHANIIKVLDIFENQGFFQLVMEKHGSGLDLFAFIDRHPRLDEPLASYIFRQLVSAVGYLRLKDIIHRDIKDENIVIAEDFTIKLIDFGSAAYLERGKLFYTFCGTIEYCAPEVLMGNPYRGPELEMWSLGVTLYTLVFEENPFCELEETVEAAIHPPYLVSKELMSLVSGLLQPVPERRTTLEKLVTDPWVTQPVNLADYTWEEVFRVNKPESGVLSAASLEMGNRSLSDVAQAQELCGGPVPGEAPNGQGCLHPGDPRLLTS
For assay [13] the target is unchanged. To be noted: at 1 µM.
In assay [14] the target is Phosphorylase b kinase gamma catalytic chain, skeletal muscle/heart isoform (Homo sapiens) (UniProt Q16816). To be noted: at 0.1 µM.
Phosphorylase b kinase gamma catalytic chain, skeletal muscle/heart isoform (Homo sapiens), sequence (Q16816 whole entry, looked up, canonical isoform): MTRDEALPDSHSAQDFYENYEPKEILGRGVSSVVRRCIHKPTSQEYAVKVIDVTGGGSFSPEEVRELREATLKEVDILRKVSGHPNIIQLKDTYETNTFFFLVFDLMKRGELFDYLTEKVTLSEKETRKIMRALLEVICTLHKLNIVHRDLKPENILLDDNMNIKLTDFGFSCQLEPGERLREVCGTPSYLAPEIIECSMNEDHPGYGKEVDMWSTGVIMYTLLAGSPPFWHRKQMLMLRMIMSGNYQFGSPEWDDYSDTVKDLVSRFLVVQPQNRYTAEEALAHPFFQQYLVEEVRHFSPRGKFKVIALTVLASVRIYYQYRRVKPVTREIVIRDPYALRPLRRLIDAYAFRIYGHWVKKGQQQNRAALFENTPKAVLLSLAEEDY
For assay [15] the target is unchanged. To be noted: at 1 µM.
Assay [16] has as its target T2, Phosphorylase b kinase gamma catalytic chain, liver/testis isoform (Homo sapiens) (UniProt P15735).
T2 sequence (whole entry): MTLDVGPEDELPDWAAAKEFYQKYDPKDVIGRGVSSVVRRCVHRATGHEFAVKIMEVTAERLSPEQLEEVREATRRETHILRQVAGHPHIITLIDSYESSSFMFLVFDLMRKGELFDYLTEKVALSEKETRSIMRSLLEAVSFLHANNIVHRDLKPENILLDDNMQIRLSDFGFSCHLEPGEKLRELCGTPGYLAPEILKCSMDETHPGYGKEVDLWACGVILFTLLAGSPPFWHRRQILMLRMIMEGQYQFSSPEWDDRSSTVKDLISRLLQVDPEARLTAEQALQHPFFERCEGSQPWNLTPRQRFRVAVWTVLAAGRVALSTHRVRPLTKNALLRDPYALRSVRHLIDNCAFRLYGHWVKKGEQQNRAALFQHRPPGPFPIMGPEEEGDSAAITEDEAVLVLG
To be noted: at 0.1 µM.

In assay [17] the target is T2, Phosphorylase b kinase gamma catalytic chain, liver/testis isoform (Homo sapiens). To be noted: at 1 µM.
In assay [18] the target is Serine/threonine-protein kinase pim-1 (Homo sapiens) (UniProt P11309). To be noted: at 0.1 µM.
Serine/threonine-protein kinase pim-1 (Homo sapiens), sequence (P11309 whole entry, looked up): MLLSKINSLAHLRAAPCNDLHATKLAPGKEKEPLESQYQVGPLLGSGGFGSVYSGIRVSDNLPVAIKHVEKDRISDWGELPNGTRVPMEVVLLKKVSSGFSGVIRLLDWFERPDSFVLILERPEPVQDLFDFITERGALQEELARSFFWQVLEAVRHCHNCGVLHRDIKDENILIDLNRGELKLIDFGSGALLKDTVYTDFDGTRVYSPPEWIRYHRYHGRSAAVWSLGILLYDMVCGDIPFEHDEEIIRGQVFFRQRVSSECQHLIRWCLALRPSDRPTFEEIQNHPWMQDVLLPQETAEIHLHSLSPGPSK
The target is the same in assay [19]. To be noted: at 1 µM.
In assay [20] the target is Serine/threonine-protein kinase pim-2 (Homo sapiens) (UniProt Q9P1W9). To be noted: at 0.1 µM.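 Further: reported value is the mean percent inhibition of PIM2, measured in the GSK PKIS kinase inhibitor set screen.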
Serine/threonine-protein kinase pim-2 (Homo sapiens), sequence (Q9P1W9 whole entry, looked up): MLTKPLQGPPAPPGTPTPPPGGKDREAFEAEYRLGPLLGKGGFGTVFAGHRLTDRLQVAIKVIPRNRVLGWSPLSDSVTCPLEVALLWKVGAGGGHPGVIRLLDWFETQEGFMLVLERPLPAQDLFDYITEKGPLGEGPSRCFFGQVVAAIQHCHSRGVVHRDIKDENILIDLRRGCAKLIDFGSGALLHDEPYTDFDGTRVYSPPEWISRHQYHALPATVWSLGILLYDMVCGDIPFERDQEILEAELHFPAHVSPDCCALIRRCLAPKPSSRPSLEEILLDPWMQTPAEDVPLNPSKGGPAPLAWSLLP

Serine/threonine-protein kinase MARK2 (Homo sapiens), sequence (Q7KZI7 whole entry): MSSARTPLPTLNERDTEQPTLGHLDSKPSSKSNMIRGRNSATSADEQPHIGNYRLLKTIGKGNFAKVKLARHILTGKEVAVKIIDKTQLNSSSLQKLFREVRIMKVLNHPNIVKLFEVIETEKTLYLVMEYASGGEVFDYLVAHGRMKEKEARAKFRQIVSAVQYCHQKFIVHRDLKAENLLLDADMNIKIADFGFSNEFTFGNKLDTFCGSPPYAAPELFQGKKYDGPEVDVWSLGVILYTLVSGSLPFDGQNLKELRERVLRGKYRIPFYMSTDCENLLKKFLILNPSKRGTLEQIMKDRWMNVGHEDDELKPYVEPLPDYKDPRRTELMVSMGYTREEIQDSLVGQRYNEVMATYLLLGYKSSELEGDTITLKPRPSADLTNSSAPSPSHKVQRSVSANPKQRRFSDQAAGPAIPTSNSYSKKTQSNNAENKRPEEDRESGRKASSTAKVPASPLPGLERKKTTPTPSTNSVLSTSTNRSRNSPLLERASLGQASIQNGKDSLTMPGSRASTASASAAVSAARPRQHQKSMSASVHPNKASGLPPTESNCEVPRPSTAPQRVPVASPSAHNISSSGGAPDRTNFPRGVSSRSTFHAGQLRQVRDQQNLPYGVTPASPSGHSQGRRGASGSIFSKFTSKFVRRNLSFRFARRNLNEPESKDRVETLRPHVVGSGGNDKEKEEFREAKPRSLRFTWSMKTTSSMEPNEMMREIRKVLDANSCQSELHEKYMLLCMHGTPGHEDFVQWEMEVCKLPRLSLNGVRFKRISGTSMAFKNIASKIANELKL
MAP kinase-interacting serine/threonine-protein kinase 2 (Homo sapiens), sequence (Q9HBH9 whole entry, looked up): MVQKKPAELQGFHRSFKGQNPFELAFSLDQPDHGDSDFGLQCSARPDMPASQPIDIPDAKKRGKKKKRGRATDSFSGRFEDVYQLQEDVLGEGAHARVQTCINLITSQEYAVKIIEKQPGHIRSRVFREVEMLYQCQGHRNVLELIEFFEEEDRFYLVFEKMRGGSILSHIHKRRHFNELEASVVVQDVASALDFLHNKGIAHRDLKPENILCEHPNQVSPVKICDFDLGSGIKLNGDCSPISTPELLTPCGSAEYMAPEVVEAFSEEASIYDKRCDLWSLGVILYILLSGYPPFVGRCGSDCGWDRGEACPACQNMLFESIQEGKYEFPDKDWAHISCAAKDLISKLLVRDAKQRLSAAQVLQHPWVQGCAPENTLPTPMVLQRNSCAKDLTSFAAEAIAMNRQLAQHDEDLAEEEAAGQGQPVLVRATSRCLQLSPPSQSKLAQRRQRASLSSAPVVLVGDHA

As usually defined, the inhibition is the relative decrease from the control value, in per cent. As for `COc1cc2ncn(-c3cc(O[C@H](C)c4ccccc4Cl)c(C(N)=O)s3)c2cc1OC`, the inhibition in assay [1] turned out to be 37.2%; in [2], 4.58%; in [3], 32%; in [4] it was 4.94%; in [5], 23.7%; in [6], 3.54%. In addition, the inhibition in [7] worked out at 11.9%; in assay [8] it was 3.53%; in assay [9], 11.8%; in assay [10], 2.26%; in assay [11], 17.8%; in assay [12], 1.62%. Also, the inhibition in [13] came to 5.27%; in [14], 3.66%; in [15], 6.72%; in assay [16], 6.57%; in assay [17] it was 12.9%; in assay [18], 1.15%. The inhibition in [19] was 3.93%; in [20] it was 0.26%.
`Nc1ncnc2occ(-c3ccc(NC(=O)Nc4cc(C(F)(F)F)cc(C(F)(F)F)c4)cc3)c12`: the inhibition is 2.35% in assay [1]; 1.32% in assay [2]; 1.47% in assay [3]; 0.21% in assay [4]; 3.24% in assay [6]; 12.2% in assay [7]. The inhibition in assay [8] was 0.38%; in assay [9], 7.49%; in assay [10] it was -1.98%; in [11], 0.58%; in assay [12], 0.36%; in assay [13] it was -1.29%. Also, the inhibition in assay [14] is 1.04%; in assay [15] it was 2.55%; in assay [16] it was 1.7%; in assay [17], -1.63%; in assay [18], 0.69%; in [19], 0.66%. Moreover, the inhibition in assay [20] was found to be 0.17%.
For `CNC(=O)c1cncc(/C=C/c2c(Cl)cccc2Cl)c1`, the inhibition amounted to 3.1% in assay [1]; 1.49% in [2]; 3.08% in [3]; 6.04% in assay [4]; 14.7% in assay [5]; 1.63% in [6]. Moreover, the inhibition in [7] was 6.73%; in [8], 3.42%; in [9] it was 16.3%; in assay [10], 1%; in assay [11], 2.64%; in [12], -1.52%. Besides, the inhibition in assay [13] was -0.36%; in assay [14], 0.96%; in assay [15], 8.72%; in [16], 4.13%; in [17], 4.55%; in [18] it was -0.49%. Besides, the inhibition is 1.79% in assay [19] and -3.71% in assay [20].
Regarding `CCn1c(-c2nonc2N)nc2cnc(Oc3cccc(NC(=O)c4ccc(OCCN5CCOCC5)cc4)c3)cc21`, the inhibition in assay [1] is 8.24%; in assay [2], 1.29%; in assay [3] it was 4.43%; in [4], 10.4%; in assay [5] it was 50.5%; in assay [6] it was 3.45%. Moreover, the inhibition is 13.3% in [7]; 3.73% in assay [8]; 21% in assay [9]; 1.17% in [10]; 11% in assay [11]; -1.22% in assay [12]. Further, the inhibition in [13] was -0.7%; in assay [14], -3.59%; in assay [15], 6.37%; in assay [16], 3.34%; in assay [17] it was 1.77%; in [18], 0.47%. Besides, the inhibition was 10.4% in assay [19] and -0.49% in assay [20].
`CS(=O)(=O)CCNCc1ccc(-c2ccc3ncnc(Nc4ccc(OCc5ccccc5)c(Cl)c4)c3c2)o1`: the inhibition in assay [1] amounted to 1.81%; in [2], 0.94%; in assay [3], 1.91%; in [4], 2.31%; in [5] it was 3.16%; in [6] it was 2.34%. The inhibition in [7] was determined as 6.26%; in assay [8], 1.96%; in assay [9], 9.71%; in assay [10], 0.91%; in assay [11], 3.76%; in [12], 0.71%. Further, the inhibition in assay [13] was 0.11%; in [14], 1.63%; in assay [15] it was 6.13%; in assay [16], -1.65%; in assay [17], -2.44%; in assay [18], 0.36%. The inhibition in assay [19] is 1.78%; in [20], -0.34%.
Consider `COc1ccc(-c2coc3ncnc(N)c23)cc1`, for which the inhibition in assay [1] is -0.28%; in assay [2] it was 3.62%; in assay [3], 2.28%; in assay [4], 4.21%; in [5] it was 5.33%; in [6] it was 2.45%. Further, the inhibition in assay [7] was 4.3%; in assay [8], 0.67%; in [9] it was 0.83%; in [10], 0.91%; in [11], 2.28%; in assay [12], -0.15%. In addition, the inhibition in assay [13] is -1.42%; in [14], 3.44%; in assay [15] it was 6.53%; in assay [16], 4.41%; in assay [17] it was 2.09%; in [18], 1.29%. In addition, the results for the inhibition in assay [19] and in assay [20] were 1.42% and 0.43%, respectively.

For the origin of these results see ChEMBL document CHEMBL1961873, “Compounds: GSK PKIS; Assays: Nanosyn kinase panel” (2012).
